Measurements published in the OligoGym collection.

Target: HCK
Assay: pooled miR-30 sensor sort-seq; sequence = guide strand
Settings: shRNA
Also: reference of the scale not given here.

Sequence | sensor-assay potency score (higher = more potent)
TCGTTGTCCTCAATGACCCGGG | -0.328
TTGTTGTAGGTGGCCATCCAGA | -1.38
TTCCCTTCCAAATCACAGCTGT | 0.224
TTGGTGTGCTTGTTGTAGGTGG | -0.387
TTCCTCTAGGACCACCATCTGG | -1.25
TGATGTTGTAGAGCTCCTCTGG | -0.148
TTTGACCAGCTTGTCATGCTGC | 0.268
TTTAGTGGTCTCGCTATCCCGG | -0.689
TAGTGGTCTCGCTATCCCGGAT | -0.53
TTTGAGAATGTATTGCCTCCGA | -0.315
TTAGTGGTCTCGCTATCCCGGA | -1.31
TTCTTCTCCAGCTTGAGGGATT | -0.963

Target: HCST
Assay: as above
Settings: shRNA

Sequence | sensor-assay potency score (higher = more potent)
TTTGCCATCTTCTTGGGCGGGG | 0.0264
TTGCCATCTTCTTGGGCGGGGC | -1.23
ATGAGCAGCGATGCCACCGCAT | -1.5
TGTAGACTTTGCCATCTTCTTG | -1.11
TGTTGATGTAGACTTTGCCATC | -1.89
AACAAGAGCCTGAAGTGCCAGG | -0.933
AGACTTTGCCATCTTCTTGGGC | -0.803
TCTCTCTCCTGGAGTCGTCTGA | -1.08
TAGACTTTGCCATCTTCTTGGG | -0.36
TCTCTCCTGGAGTCGTCTGAGC | -1.45
TTGATGTAGACTTTGCCATCTT | -0.308
TAGACTTTGCCATCTTGGGCGG | -0.81

Target: HDGF
Assay: as above
Settings: shRNA

Sequence | sensor-assay potency score (higher = more potent)
TCAGGCATCTCGTCAATCCGGG | -0.426
TCTGGGAGGACTGATAGCCGGA | -0.805
TTTCTCTCTGTCCTCTCAGTGG | -1.16
TAGAACTGAAATCATCTACGGT | -0.169
TAAGGGAAGAGGTCTTTGGGGC | -0.718
TTCCCTTCCTCGTCGCTGCTGC | -0.283
TTCCACACAGCTCTTTTTCTGG | -0.811
TTCTTTTCCACCTCCATAGGAA | -0.534
TTCTCAGAGCTAAACTTCCAAA | -1.28
TTCTCGTTCTTCTCCTTGGCTG | -0.535
TCTGGTGACAACACTGAGGGGG | 0.602
TTTCTCGTTCTTCTCCTTGGCT | -0.305
